Most compounds without a hit are left out; they make up all but 2.6% or so of the library.
PME-1 primary: PME-1 (human) inhibition. Q9Y570. recombinant PME-1, FP-Rh probe fluorescence polarization. inhibition, % at 5.9 µM. 0.53% of 320,000 active;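 active = inhibition above the campaign mean of all compounds plus 3 SD, cut at about 26% in these data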;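 note: competitive labeling of PME-1 active site by serine hydrolase directed probe; 0% = PME-1 with DMSO and 100% = wells lacking PME-1 enzyme; inhibitors block probe labeling so polarization falls and inhibition rises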
TCR-CD3 inh: human TCR-CD3 binding inhibition. 0.37% of 360,000 active. TAMRA-labeled TCR probe fluorescence, biochemical. inhibition, % at 9.4 µM; in the data active = inhibition above about 19%;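 note: recombinant mutant TCR 2C K166C tagged with TAMRA read by polarization; 0% = receptor in buffer alone and 100% = receptor with positive control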
SIAE inh: inhibitors of human sialic acid acetylesterase SIAE; inhibition, % at 9.66 µM; Q9HAT2; 0.69% of 370,000 active; SIAE FP-Rh probe binding, fluorescence polarization;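 active = inhibition above a cutoff: mean of compounds within the control limits plus 3 SD of those, cut at about 17% in these data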;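 note: 0% = plate median of compound wells and 100% = probe without SIAE protein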
Target sequence (Q9HAT2 whole entry, looked up): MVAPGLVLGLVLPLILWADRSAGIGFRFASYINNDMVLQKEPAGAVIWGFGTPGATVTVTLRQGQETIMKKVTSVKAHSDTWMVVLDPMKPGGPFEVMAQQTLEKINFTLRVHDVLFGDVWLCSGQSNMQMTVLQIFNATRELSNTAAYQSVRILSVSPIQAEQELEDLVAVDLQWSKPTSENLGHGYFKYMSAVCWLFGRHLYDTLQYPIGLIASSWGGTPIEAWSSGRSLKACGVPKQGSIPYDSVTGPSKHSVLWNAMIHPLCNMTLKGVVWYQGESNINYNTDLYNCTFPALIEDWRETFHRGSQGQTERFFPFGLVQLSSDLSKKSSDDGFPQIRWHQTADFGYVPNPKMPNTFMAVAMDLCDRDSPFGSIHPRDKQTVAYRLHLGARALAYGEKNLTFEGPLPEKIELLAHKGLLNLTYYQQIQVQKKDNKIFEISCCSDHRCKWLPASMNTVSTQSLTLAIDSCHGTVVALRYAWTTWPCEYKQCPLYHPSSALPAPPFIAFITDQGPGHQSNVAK
Fam108B inh: blocks mouse Fam108B hydrolase in RBBP9 counter-screen. inhibition, % at 9.51 µM. recombinant Fam108B, FP-Rh probe fluorescence polarization. AID 1947. 0.33% of 300,000 active;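 active = inhibition above the screen mean inhibition plus 3 SD, computed separately per campaign, cut at about 18% in these data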;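 note: inhibitors lower polarization as less probe binds the enzyme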
PRMT1 inh: PRMT1 (human) inhibition, primary screen. 1.3% of 370,000 active. inhibition, % at 2.79 µM. recombinant PRMT1, activity-based probe fluorescence polarization;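 active = inhibition above about 21% made by adding two undisclosed values, limit read from the data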
PAD4 inh: PAD4 (human) enzyme inhibition; 0.41% of 330,000 active; recombinant PAD4, RCA probe fluorescence polarization; Q9UM07; inhibition, % at 6.36 µM;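 active = percent inhibition above a cutoff equal to the mean of all tested compounds plus 3 SD, cut at about 15% in these data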;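 note: 0% = PAD4 with RCA probe and DMSO and 100% = probe without PAD4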
PAD4 confirm: PAD4 (human) inhibition, confirmed | shares compounds with PAD4 inh | recombinant PAD4, RCA probe fluorescence polarization | inhibition, % at 6.36 µM | 28% of 1,200 active | AID 488796;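 active = mean inhibition across replicates above the hit cutoff set by the earlier primary screen, cut at about 15% in these data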;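 note: inhibitors block active-site labeling by the probe so polarization falls; 0% = PAD4 with probe and DMSO and 100% = probe without PAD4 enzyme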
Starred values were filed as active, the others as inactive; . = no result shown.

SMILES	PME-1 primary	TCR-CD3 inh	SIAE inh	Fam108B inh	PRMT1 inh	PAD4 inh	PAD4 confirm
CC(=O)Nc1cc(-c2ccccc2N(C)C)cn2c(-c3ccccc3)cnc12	.	5	6	.	6	.	.
Nc1nc(-c2cccs2)cs1	1	.	.	-2	.	19*	5
COC(=O)[C@]12C[C@H](CC(=O)N3CCC(c4ccccc4)CC3)C(=O)N(CCc3ccc(OC)c(OC)c3)C1=C[C@H](C1CCCC1)O[C@@H]2C	.	.	4	.	8	.	.
CC(=O)N1CCN(S(=O)(=O)c2cccc(C(=O)OCC(=O)N(CCC#N)c3ccc(F)cc3)c2)CC1	19	5	-7	.	1	29*	3
COC/C=C/C1=CC2=CC(=O)C(C)(OC(=O)c3cnc4ccccc4n3)C(=O)C2=CN1CC(C)C (stereo not given)	1	.	.	-1	.	19*	-1
O=C(O)c1cccc(N2C(=O)C3CC=CCC3C2=O)c1 (stereo not given)	-4	-4	-1	0	2	4	.
CCCCC1=CC2=C(c3ccco3)C(=O)C(C)(OC(=O)c3ccc(OC)cc3)C(=O)C2=CN1CCc1ccccn1 (stereo not given)	3	5	2	10	10	28*	7
CCCCNC(=O)Nc1ccccc1C(=O)NCCC	0	-1	3	-1	3	3	.
O=C(COc1ccc(Cl)cc1)Nc1ccc(NC(=O)c2ccco2)cc1	-5	-1	14	-3	2	27*	-2
CCc1nnc(N/N=C/c2ccc(O)c(OC)c2)n1N	-2	0	2	4	0	38*	2
Cc1cc(=O)n(-c2ccccc2Cl)[nH]1	-1	2	2	1	2	33*	4
CC[n+]1c(C)sc2cc(OC)ccc21	-8	2	5	3	54*	17*	13
COc1ccccc1N1CCN(C(=O)CCC(=O)N2CCN(c3ccc(F)cc3)CC2)CC1	-2	-8	-2	1	4	23*	8
COc1cccc(C(=O)NCC(c2ccc3c(c2)OCO3)N2CCN(c3ccc(F)cc3)CC2)c1 (stereo not given)	4	1	3	-1	1	-1	.
O=C(CSc1nnc(-c2cccnc2)n1-c1ccc(Cl)cc1)Nc1ccc(S(=O)(=O)Nc2nccs2)cc1	.	.	-4	.	1	.	.
Cc1ccc2c(c1)c(=O)c1c3n2CCN(C(=O)CCl)C3CC1 (stereo not given)	4	2	6	10	10	30*	-1
COc1ccc2cc3cc(C(=O)NCc4ccco4)oc3nc2c1	-12	9	-13	-2	11	-5	.
CC(=O)NN1C(=O)c2ccc3c4c(ccc(c24)C1=O)C(=O)N(NC(C)=O)C3=O	-2	2	0	2	-1	136*	143*
CC(C)CCn1c(N)c(S(=O)(=O)c2cccs2)c2nc3ccccc3nc21	4	2	-23	-1	4	63*	-9
O=C(Nc1ccc(F)cc1)Nc1c(-c2ccc(C(F)(F)F)cc2)nc2ncccn12	.	.	2	.	2	.	.
COC(=O)N/N=C1/C/C(=N\NC(=O)OC)c2ccccc21	2	1	5	0	-3	21*	2
COC(=O)[C@]12C[C@H](CC(=O)NCC34CC5CC(CC(C5)C3)C4)C(=O)N(Cc3ccco3)C1=C[C@H](C(C)C)O[C@@H]2C1CC1	.	.	2	.	4	.	.
O=C(N/N=C/c1cc(Br)ccc1O)c1ccncc1	5	-11	-1	6	-7	-1	.
Cc1cc(Br)ccc1OCCCN1CCC(C(O)(c2ccccc2)c2ccccc2)CC1	.	.	-2	.	0	.	.
O=C(C1CCCN(S(=O)(=O)c2cccs2)C1)N1CCN(Cc2ccccc2)CC1 (stereo not given)	.	.	1	.	-2	.	.
SMILES	PME-1 primary	TCR-CD3 inh	SIAE inh	Fam108B inh	PRMT1 inh	PAD4 inh	PAD4 confirm
C#CCOc1ccc(/C=C2/C(=O)N(c3cccc(C(=O)O)c3)N=C2C)cc1OC	3	0	1	2	6	39*	3
Cc1sc2ncnc(N/N=C/c3ccc(O)cc3)c2c1C	21	1	-2	10	-6	-2	.
C=CCN(CC#CC(=C)C)Cc1ccccc1	.	.	-3	.	3	.	.
CC1=NN(c2ccc(Cl)cc2)C(=O)C1C(c1ccccc1O)c1c(C)[nH]n(-c2ccc(Cl)cc2)c1=O (stereo not given)	12	.	.	17	.	67*	-8
COC(=O)[C@]12C[C@H](CC(=O)NCc3cccc(C(F)(F)F)c3)C(=O)N(CCc3ccc(OC)c(OC)c3)C1=C[C@H](C1CCCC1)O[C@@H]2C	.	.	-4	.	-3	.	.
S=c1[nH]nc(-c2cc(-c3ccccc3)n[nH]2)n1/N=C/c1cccc(Cl)c1	24	7	-9	4	8	16*	9
O=S1(=O)c2c(cccc2N2CCC[C@@H]2CO)OCCCN1C1CC1	.	.	-4	.	-5	.	.
CC(=NC1CCCC1)c1c(C)[nH]n(-c2nc3ccccc3s2)c1=O	-4	4	-8	-4	-3	19*	17*
COc1ccc(/C=N/NC(=O)c2ccncc2)cc1[N+](=O)[O-]	-1	-2	-6	1	2	-6	.
O=C(NCCCN1CCOCC1)c1cc2c([nH]c3ccccc32)c(-c2cccc(Br)c2)n1	-9	8	-16	-8	-2	46*	31*
COc1cc(/C=C2\C(=O)N(CCC#N)N=C2C)c(Br)cc1OC(C)C	-8	-10	13	-1	1	71*	1
Nc1ccccc1O	3	.	.	.	.	15*	0
CCCCCC(=O)N(Cc1ccccc1)c1c(N)n(CCOC)c(=O)[nH]c1=O	-3	3	0	3	-1	38*	4
COc1ccccc1Nc1nnc(C)c(=O)[nH]1	-6	-10	-8	-4	3	-4	.
N#CC12COC3(CCCCC3C1(C#N)C#N)OC2=N (stereo not given)	12	13	10	-3	35*	22*	4
Cc1cc(=O)n(-c2ccc(O)cc2)[nH]1	7	1	6	2	6	61*	-3
c1cc(CNc2ccc(N3CCOCC3)cc2)ccn1	6	12	6	-1	5	25*	4
O=c1[nH]c(Nc2ccccc2)cc2cc(Br)ccc12	18	-2	7	16	12	64*	-6
NC(=O)c1oc2ccccc2c1NC(=O)C1CC(=O)N(c2ccccc2)C1 (stereo not given)	6	.	.	0	.	18*	27*
N#CC(c1nc2ccccc2nc1N1CCCC1)S(=O)(=O)c1ccccc1 (stereo not given)	16	6	6	7	9	-8	.
COc1ccc(Cn2ccc3ccc(-c4ccc5ccn(C(=O)c6ccccc6)c5c4)cc32)cc1	.	.	-11	.	-3	.	.
